# Source: PubChem BioAssay AID720690 (Broad Institute, 2013)
# Entries with a potency or affinity are not part of this list. Active and inactive are the calls of the source.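 How the source made its calls: active means every repeat run showing a signal drop whose fitted half-maximal concentration is at most twice the top tested concentration; inconclusive means repeat runs disagree, or flat partial drop, or poor fit; inactive means the rest.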
# Experiment: HEK293T cytotoxicity, dose response, cytotoxicity control for miR-122 modulator project, cell-based, activator set, cherry-pick (AID 720690)
row,Compound,outcome
1,CCC(=O)N1[C@H](CO)[C@@H](c2ccccc2)[C@@H]1CN(C(C)C)S(C)(=O)=O,inactive
2,Cc1cc(C)cc(NC(=O)c2ccc(CSc3nnc(C)s3)cc2)c1,inactive
3,C[C@@H]1CN([C@H](C)CO)S(=O)(=O)c2ccc(C3=CCCC3)cc2O[C@@H]1CN(C)C(=O)c1cnccn1,inactive
4,C/C=C/c1ccc([C@@H]2[C@H](CO)N[C@H]2CN(CC)C(=O)CN2CCOCC2)cc1,inactive
5,CC(C)C(=O)Nc1ccc2c(c1)C(=O)N(C)[C@@H]1CC[C@@H](CC(=O)NCC3CC3)O[C@H]1CO2,inactive
6,C[C@H]1CN([C@@H](C)CO)C(=O)c2cc(C#Cc3cccnc3)cnc2O[C@H]1CN(C)S(=O)(=O)c1ccccc1F,inactive
7,CCNC(=O)C[C@H]1CC[C@H]2[C@H](COc3ccc(NC(=O)Nc4cccc(OC)c4)cc3C(=O)N2C)O1,inactive
8,CN1C(=O)c2cc(NC(=O)Cc3ccccc3)ccc2OC[C@H]2O[C@@H](CC(=O)NCc3ccc(Cl)cc3)CC[C@@H]21,inactive
9,C=CCNC(=S)NNC(=O)Cn1c(-c2ccccc2)cc(=O)n2ncnc12,inactive
10,CN(C)CCNc1ncnc2c1sc1nc(N3CCOCC3)c3c(c12)CC(C)(C)SC3,inactive
11,CC(C)(C)c1ccc(S(=O)(=O)NCCc2ccncc2)cc1,inactive
12,CN1C(=O)c2cc(NC(=O)c3ccc4c(c3)OCO4)ccc2OC[C@H]2O[C@H](CC(=O)O)CC[C@@H]21,inactive
13,N#Cc1c(N)nc2c(c1-c1cccs1)CCCC2,inactive
14,CCCC#Cc1ccc2c(c1)O[C@H](CN(C)C(=O)COC)[C@H](C)CN([C@@H](C)CO)S2(=O)=O,inactive
15,CCOc1ccc(NC(=S)N(CCCN2CCCC2)Cc2cccn2Cc2ccc(Cl)cc2)cc1,inactive
16,CCC(=O)N1[C@H](CN(C(C)C)S(C)(=O)=O)[C@@H](c2ccccc2)[C@@H]1CO,inactive
17,CC(C)NC(=O)Nc1ccc2c(c1)C(=O)N(C)[C@H]1CC[C@H](CC(=O)NCC(F)(F)F)O[C@H]1CO2,inactive
18,CNC(=O)C[C@@H]1CC[C@@H]2[C@@H](COc3ccc(NC(=O)NC(C)C)cc3C(=O)N2C)O1,inactive
19,CCS(=O)(=O)Nc1ccc2c(c1)C(=O)N(C)[C@@H]1CC[C@@H](CC(=O)NCCCN3CCOCC3)O[C@H]1CO2,inactive
20,O=c1c2c3c(sc2nc2n1CCC2)CCCC3,inactive
21,Fc1ccc(CN2CCN(c3ncnc4scc(-c5ccc(F)cc5)c34)CC2)cc1,inactive

row,Compound,outcome
1,CN1C(=O)c2cc(NC(=O)c3cccc(F)c3)ccc2OC[C@@H]2O[C@@H](CC(=O)O)CC[C@H]21,inactive
2,C[C@H]1CCCCO[C@@H](CN(C)CC2CCCCC2)[C@@H](C)CN([C@@H](C)CO)C(=O)c2cc(NC(=O)Nc3cccc4ccccc34)ccc2O1,inactive
3,COCC(=O)N(C)C[C@H]1Oc2cc(-c3ccccc3F)ccc2S(=O)(=O)N([C@@H](C)CO)C[C@@H]1C,inactive
4,CCCNC(=O)Nc1ccc2c(c1)C(=O)N(C)[C@@H]1CC[C@H](CC(=O)O)O[C@H]1CO2,inactive
5,CCCNC(=O)C[C@H]1CC[C@@H]2[C@H](COc3ccc(NC(=O)c4cc(F)cc(F)c4)cc3C(=O)N2C)O1,inactive
6,COCC(=O)N1[C@H](CO)[C@@H](c2ccccc2)[C@H]1CN(C)C(=O)c1ccncc1,inactive
7,COCC(=O)N(C)C[C@H]1Oc2cc(-c3ccccc3F)ccc2S(=O)(=O)N([C@H](C)CO)C[C@H]1C,inactive
8,C[C@@H]1CN([C@H](C)CO)S(=O)(=O)c2ccc(C3=CCCCC3)cc2O[C@@H]1CN(C)C(=O)Nc1ccc2c(c1)OCO2,inactive
9,CCCCN1C=C(C(=O)OC)C(c2ccccc2C(F)(F)F)C(C(=O)OC)=C1,inactive
10,C/C=C/c1ccc([C@@H]2[C@@H](CO)N[C@@H]2CN(CC(C)C)C(=O)c2ccccn2)cc1,inactive
11,Cc1cc2n(n1)C(c1cn(-c3ccccc3)nc1C)Nc1c(C)cccc1-2 (stereo unspecified),inactive
12,COC(=O)C[C@@H]1CC[C@@H]2[C@H](COc3ccc(NC(=O)c4cc(F)cc(F)c4)cc3C(=O)N2C)O1,inactive
13,Cc1cc(NS(=O)(=O)c2ccc(NC(=O)C(CC(C)C)N3C(=O)c4ccccc4C3=O)cc2)nc(C)n1 (stereo unspecified),inactive
14,C[C@@H]1CN([C@H](C)CO)S(=O)(=O)c2ccc(C#CC3CC3)cc2O[C@@H]1CN(C)C(=O)c1cccc(F)c1,inactive
15,CNC(=O)C[C@H]1CC[C@@H]2[C@@H](COc3ccc(NC(=O)Nc4ccc(Cl)cc4)cc3C(=O)N2C)O1,inactive
16,O=C(Nc1ccc(F)cc1)N1C[C@@H]2[C@H](c3ccccc31)[C@H](CO)N2C(=O)Cc1ccccc1,inactive
17,CC(=O)N1[C@@H](CO)[C@@H](c2ccccc2)[C@@H]1CNC(=O)CN1CCOCC1,inactive
18,CN(C)CCCNC(=O)C[C@H]1CC[C@H]2[C@@H](COc3ccc(NC(=O)c4ccccc4F)cc3C(=O)N2C)O1,inactive
19,O=C(NC[C@@H]1[C@@H](c2ccccc2)[C@H](CO)N1C(=O)C1CCC1)NC1CCCC1,inactive
20,COc1ccc(NS(=O)(=O)c2ccc(NC(=O)C(C)(C(F)(F)F)C(F)(F)F)cc2)nn1,inactive
21,CC(=O)Nc1ccc2c(c1)C(=O)N(C)[C@H]1CC[C@H](CC(=O)Nc3ccccc3Cl)O[C@@H]1CO2,inactive

row,Compound,outcome
1,C[C@@H]1CN([C@H](C)CO)S(=O)(=O)c2ccc(-c3ccc(C(=O)N(C)C)cc3)cc2O[C@@H]1CN(C)C(=O)C1CCC1,inactive
2,COC(=O)C[C@H]1CC[C@@H]2[C@@H](COc3ccc(NC(=O)c4cnccn4)cc3C(=O)N2C)O1,inactive
3,COCC(=O)Nc1ccc2c(c1)C(=O)N(C)[C@H]1CC[C@@H](CC(=O)NC3CCCC3)O[C@H]1CO2,inactive
4,CCNC(=O)Nc1ccc2c(c1)C(=O)N(C)[C@H]1CC[C@H](CC(=O)NCc3ccccc3F)O[C@H]1CO2,inactive
5,COC(=O)C[C@H]1CC[C@@H]2[C@H](COc3ccc(NC(=O)c4cc(F)cc(F)c4)cc3C(=O)N2C)O1,inactive
6,CC(=O)Nc1ccc(-c2cc(-c3ccc(NC(C)=O)cc3)nc(-c3ccc(NC(C)=O)cc3)n2)cc1,inactive
7,CNC(=O)C[C@H]1CC[C@@H]2[C@H](COc3ccc(NS(=O)(=O)c4ccc(F)cc4)cc3C(=O)N2C)O1,inactive
8,Cc1cc(C(=O)Nc2ccc3c(c2)C(=O)N(C)[C@@H]2CC[C@@H](CC(=O)N[C@H](C)c4ccccc4)O[C@H]2CO3)no1,inactive
9,Cc1onc(-c2ccccc2)c1C(=O)NCc1ccccn1,inactive
10,COCC(=O)Nc1ccc2c(c1)C(=O)N(C)[C@H]1CC[C@@H](CC(=O)NCCCN(C)C)O[C@@H]1CO2,inactive
11,CNC(=O)c1nc(C)n(-c2cc(Cl)cc(Cl)c2)n1,inactive
12,N#CCc1c(C#N)c(N)nc(N2CCN(S(=O)(=O)c3ccccc3)CC2)c1C#N,inactive
13,CN1C(=O)c2cc(NC(=O)c3cccs3)ccc2OC[C@@H]2O[C@@H](CC(=O)N3CCOCC3)CC[C@H]21,inactive
14,CN1C(=O)c2cc(NC(=O)c3cccs3)ccc2OC[C@@H]2O[C@@H](CC(=O)NCC(F)(F)F)CC[C@H]21,inactive
15,CCC(=O)NC[C@@H]1[C@@H](c2ccc(C3=CCCC3)cc2)[C@@H](CO)N1C(C)=O,inactive
16,CN1C(=O)c2cc(NC(=O)c3cccs3)ccc2OC[C@H]2O[C@@H](CC(=O)NCCN3CCCCC3)CC[C@H]21,inactive
17,CCCNC(=O)C[C@@H]1CC[C@@H]2[C@@H](COc3ccc(NC(=O)c4ccc(C(F)(F)F)cc4)cc3C(=O)N2C)O1,inactive
18,C/C=C/c1ccc([C@H]2[C@H](CO)N(C(C)=O)[C@H]2CN(C)C(=O)c2ccccn2)cc1,inactive
19,COC(=O)C[C@@H]1CC[C@H]2[C@@H](COc3ccc(NC(=O)c4ccc(C(F)(F)F)cc4)cc3C(=O)N2C)O1,inactive
20,C/C=C/c1ccc([C@H]2[C@@H](CO)N(C(C)=O)[C@@H]2CN(C(=O)COC)C(C)C)cc1,inactive
21,CN(C)c1ncnc2c1ncn2C1OC(CO)C(O)C1O (stereo unspecified),inactive

row,Compound,outcome
1,CC(C)C(=O)Nc1ccc2c(c1)C(=O)N(C)[C@H]1CC[C@@H](CC(=O)NCc3ccccc3F)O[C@H]1CO2,inactive
2,CCOC(=O)c1ccc(NC(=O)c2ccc(CN3CCOCC3)cc2)cc1,inactive
3,COc1ccc(C(C#N)Nc2ccc(C)cc2)cc1 (stereo unspecified),inactive
4,O=C(Nc1ccc(CN2CCOCC2)cc1)c1ccc(-c2ccc(Cl)cc2Cl)o1,inactive
5,CO[C@@H]1CN(C)C(=O)c2ccc(NS(=O)(=O)c3cccc(F)c3)cc2OC[C@@H](C)NC[C@H]1C,inactive
6,CNC(=O)C[C@H]1CC[C@H]2[C@H](COc3ccc(NC(=O)c4cccc(F)c4)cc3C(=O)N2C)O1,inactive
7,Cn1c(NC(=O)c2ccco2)c(-c2ccccc2Cl)c(=O)c2ccccc21,inactive
8,COCC(=O)N(C[C@H]1[C@H](c2ccccc2)[C@@H](CO)N1C(=O)NC(C)C)C(C)C,inactive
9,CCCc1ccc(S(=O)(=O)NCCc2ccncc2)cc1,inactive
10,CC1(C)CC(=O)c2cnc(NC(=O)c3ccco3)nc2C1,inactive
11,C[C@@H]1CN([C@@H](C)CO)S(=O)(=O)c2ccc(C#CC3CC3)cc2O[C@@H]1CN(C)C(=O)c1cccc(F)c1,inactive
12,O=C(c1cccnc1)N1C[C@H]2[C@@H](c3ccccc31)[C@H](CO)N2C(=O)C1CCCC1,inactive
13,CN(C)CCCNC(=O)C[C@H]1CC[C@H]2[C@H](COc3ccc(NS(C)(=O)=O)cc3C(=O)N2C)O1,inactive
14,COc1ccccc1CNc1nc(NCC2CC2)nc2ccsc12,inactive
15,CN(C(=O)C12CC3CC(CC(C3)C1)C2)C1CCS(=O)(=O)C1 (stereo unspecified),inactive
16,O=C(C1CC1)N(CCN(C(=O)C1CC1)c1ccccc1)c1ccccc1,inactive
17,CNC(=O)C[C@@H]1CC[C@@H]2[C@@H](COc3ccc(NC(=O)Nc4ccc(F)c(F)c4)cc3C(=O)N2C)O1,inactive
18,C/C=C/c1ccc([C@H]2[C@@H](CO)N(C(=O)NC(C)C)[C@H]2CN(C)C(=O)CC)cc1,inactive
